Bioassay records deposited in PubChem BioAssay by several laboratories.
The list is not random: actives were taken first. Their share in the collection is about 2.1%.
Rce1 inh: inhibitors of yeast Ras-converting enzyme. Q03530. yeast membranes, quenched prenylated peptide cleavage fluorescence. calls only. 290,000 tested, 0.27% active. AID 2563;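 active = fall in fluorescence gain of 50% or more versus controls, with final raw signal at or below 3038400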;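 note: plate controls were neutral control wells for no effect and wells lacking membranes for full effect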
PLCb3 inh: PLC-beta3 (human) inhibition, primary screen | Purified PLC-beta3, fluorogenic substrate, fluorescence | inhibition, % at 12.2 µM | Q01970 | 370,000 tested, 0.18% active; in the data active = inhibition above about 11%;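 note: 0% = median of compound wells on plate and 100% = full blocker control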
ADAM17 inh: inhibits human ADAM17; P78536; recombinant ADAM17, EDANS/DABCYL FRET peptide cleavage; inhibition, % at 6.95 µM; 370,000 tested, 0.83% active;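 active = inhibition above the mean of compounds lying between control limits plus 3 SD, set per campaign, cut at about 8.5% in these data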;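 note: 0% = DMSO-only wells as the low control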
ADAM10 inh: inhibitors of human ADAM10; O14672; recombinant ADAM10, EDANS/DABCYL FRET peptide cleavage, 3 h; inhibition, % at 7 µM; 370,000 tested, 0.62% active;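 active = inhibition above a per-campaign cutoff equal to the mean of compounds falling between control-based bounds plus 3 SD, cut at about 20% in these data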;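 note: 0% = DMSO wells while the 100% control is not disclosed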
Target sequence (O14672 214-748 limits assumed): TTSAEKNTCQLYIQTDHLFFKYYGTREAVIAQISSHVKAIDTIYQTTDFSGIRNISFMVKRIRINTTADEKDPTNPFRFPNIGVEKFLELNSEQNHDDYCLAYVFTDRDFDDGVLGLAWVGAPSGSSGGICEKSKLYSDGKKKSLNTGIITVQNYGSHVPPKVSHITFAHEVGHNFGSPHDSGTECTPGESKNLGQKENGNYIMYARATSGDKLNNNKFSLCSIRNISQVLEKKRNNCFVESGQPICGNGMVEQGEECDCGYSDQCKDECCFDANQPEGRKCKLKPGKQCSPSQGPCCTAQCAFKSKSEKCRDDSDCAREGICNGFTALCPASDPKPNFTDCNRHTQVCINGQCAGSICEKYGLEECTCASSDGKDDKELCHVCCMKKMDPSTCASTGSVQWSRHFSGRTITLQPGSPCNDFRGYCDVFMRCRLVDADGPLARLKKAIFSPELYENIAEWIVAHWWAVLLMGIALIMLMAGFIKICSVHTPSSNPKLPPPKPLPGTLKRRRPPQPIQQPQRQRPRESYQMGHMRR
PLCg1 inh: blocks human PLC-gamma1 enzyme activity; purified PLC-gamma1, fluorogenic substrate, fluorescence; P19174; inhibition, % at 12.2 µM; 370,000 tested, 0.84% active; in the data active = inhibition above about 9.5%
ADAM10 confirm: confirmation of inhibitors of human ADAM10; inhibition, % at 6.95 µM; ADAM10 QFRET peptide cleavage, EDANS fluorescence; shares compounds with ADAM10 inh; 2,100 tested, 1% active; AID 743208;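 active = inhibition above about 20% chosen separately for each screening run, limit read from the data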;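 note: 0% = DMSO wells and 100% = marimastat wells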
ADAM17 ctr: ADAM17 inhibition, counter-screen for ADAM10 exosite hits; inhibition, % at 6.95 µM; ADAM17 QFRET peptide cleavage, EDANS fluorescence; shares compounds with ADAM10 inh; 2,100 tested, 0.5% active;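 active = mean triplicate inhibition above the solvent-only control wells' mean plus 3 SD, cut at about 12% in these data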;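 note: 0% = DMSO wells and 100% = marimastat wells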
ADAM10 counter: inhibits human ADAM10 in ADAM17 exosite counter-screen; shares compounds with ADAM17 inh; recombinant ADAM10, EDANS/DABCYL FRET peptide cleavage, 3 h; inhibition, % at 6.95 µM; 2,900 tested, 47% active; AID 743256;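 active = mean inhibition over the triplicate runs exceeds the activity threshold set in the earlier primary screen, cut at about 20% in these data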;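 note: 0% = DMSO wells and 100% = marimastat wells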
ADAM17 confirm: human ADAM17 inhibition, confirmation; shares compounds with ADAM17 inh; recombinant ADAM17, EDANS/DABCYL QFRET peptide cleavage; inhibition, % at 6.95 µM; 2,900 tested, 65% active; AID 743257;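 active = mean inhibition across replicates above the hit cutoff set in the primary screen, cut at about 8.5% in these data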;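 note: 0% = DMSO wells and 100% = marimastat wells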
* = called active by the depositor; i = inactive; / = not tested or not shown.

SMILES	Rce1 inh	PLCb3 inh	ADAM17 inh	ADAM10 inh	PLCg1 inh	ADAM10 confirm	ADAM17 ctr	ADAM10 counter	ADAM17 confirm
CCOC(=O)c1c(N)sc(C(O)(C(F)(F)F)C(F)(F)F)c1-c1ccc(Cl)cc1	i	-2.6	11.0*	36.7*	-1.9	8.0	2.5	47.2*	24.2*
Cc1ccc(NC(=O)NNC(=O)Cn2nc(-c3ccccc3)c(-c3ccccc3)c(C#N)c2=O)cc1	i	1.3	19.7*	20.4*	-4.2	7.8	3.0	14.2	15.3*
COc1ccc(NC(=O)Nc2ccc3c(c2)CC(=O)N([C@H](C)CO)C[C@@H](C)[C@H](CN(C)C(=O)Nc2ccccc2)O3)cc1	/	7.5	4.4	3.5	4.1	/	/	/	/
COc1ccc(S(=O)(=O)Nc2ccc3c(c2)C(=O)N([C@H](C)CO)C[C@H](C)[C@@H](CN(C)S(=O)(=O)c2cn(C)cn2)OCCCC[C@H](C)O3)cc1	/	-0.2	-2.8	-3.1	-0.8	/	/	/	/
Cc1ccc(C)c(OCCC(=O)OCC(=O)Nc2cc(S(=O)(=O)N3CCCCC3)ccc2C)c1	/	-2.8	10.6*	25.3*	1.2	6.3	2.1	45.5*	20.7*
O=C(CSc1nnc(-c2ccco2)c(-c2ccco2)n1)c1ccccc1	i	-49.8	9.0*	27.1*	-38.2	3.6	1.7	-11.0	-1.2
Cc1ccc(S(=O)(=O)N2CCN(C3CCC(c4ccccc4)CC3)CC2)cc1 (configuration not stated)	i	/	/	/	/	/	/	/	/
COc1cc([N+](=O)[O-])cc(/C=N/NC(=O)C(C)Nc2ccccc2C)c1O (configuration not stated)	i	3.7	10.0*	25.9*	4.4	0.3	1.2	23.5*	11.6*
CCN(CC)CCOC(=O)c1ccc(NC(=O)CNC(=O)C2CCCCC2)cc1	i	5.1	3.3	-0.1	4.0	/	/	/	/
COCc1cc(N2CCNC[C@H]2C)ccc1N1C[C@@H](C)O[C@@H](C)C1	/	0.4	-4.3	-11.2	-0.8	/	/	/	/
COc1cccc(-c2noc(-c3ccc(Cl)nc3)n2)c1	i	4.1	-0.3	-6.9	2.8	/	/	/	/
O=C(Nc1cccc(Cl)c1)N1CCN2C(=O)c3ccccc3C12c1ccccc1 (configuration not stated)	i	10.0	11.1*	22.5*	6.1	3.4	1.3	20.4*	11.5*
COc1cccc(C(=O)NC(=S)Nc2ccc(N3CCCC3)cc2)c1	i	-2.2	12.5*	32.2*	-2.2	5.7	2.0	14.2	10.8*
Cc1ccc(S(=O)(=O)N2CCN(S(=O)(=O)c3ccccc3Br)CC2)cc1	/	0.7	-3.1	-2.8	0.0	/	/	/	/
C[C@H](NC(=O)c1nc[nH]c1C(=O)NCc1ccc(CNC(=O)OC(C)(C)C)cc1)c1ccccc1	/	3.1	25.4*	54.4*	7.6	3.2	0.9	29.2*	16.4*
CC(=O)NC(C)(c1ccccc1)c1nc(-c2cncnc2)cs1 (configuration not stated)	/	6.6	2.1	-1.3	0.9	/	/	/	/
CCOC(=O)c1ccc(NC(=O)COC(=O)c2cccc(Oc3ccccc3)c2)cc1	i	-0.1	12.7*	28.1*	-1.8	8.6	2.7	26.9*	14.3*
CCOc1cc(/C=N/NC(=O)CNc2cccc(C)c2)ccc1OC(=O)c1ccccc1	i	2.2	11.7*	25.0*	6.3	8.4	2.8	33.1*	16.0*
COC(=O)[C@]12C[C@H](CC(=O)N3CCCCC3)C(=O)N(CCC3=CCCCC3)C1=C[C@H](COCc1ccccc1)O[C@@H]2C	/	3.6	1.6	8.5	1.6	/	/	/	/
Cc1cc(C)nc(/N=C(\N)Nc2ccccc2-c2ccccc2)n1	i	0.5	3.0	4.3	2.8	/	/	/	/
CCOC(=O)C(Cc1cc(C(C)=O)ccc1OC(C)C)C(=O)OCC	i	-0.5	-6.5	0.1	-1.8	/	/	/	/
CCOc1ccc(S(=O)(=O)Nc2c(C)n(C)n(-c3ccccc3)c2=O)cc1	i	-2.5	-1.0	-8.7	-1.2	/	/	/	/
Cc1ccc(S(=O)(=O)NCC2Cc3ccccc3N2S(=O)(=O)c2ccc(C)cc2)cc1 (configuration not stated)	/	-1.7	9.2*	22.1*	1.5	7.3	2.8	38.7*	16.9*
CCC(=O)N(Cc1ccco1)c1nc(C(=O)Nc2ccc(Cl)cc2)c(C)s1	i	-2.1	10.8*	21.7*	3.2	11.3	2.7	32.2*	17.2*
Cc1cccc(C)c1NC(=O)C1(C)CN(S(C)(=O)=O)CC(=O)N1Cc1cccc(F)c1 (configuration not stated)	/	3.0	-3.2	-10.0	-4.9	/	/	/	/
SMILES	Rce1 inh	PLCb3 inh	ADAM17 inh	ADAM10 inh	PLCg1 inh	ADAM10 confirm	ADAM17 ctr	ADAM10 counter	ADAM17 confirm
COc1cccc(/C=N/N2CCN(C)CC2)c1	i	-1.6	-1.9	-3.0	0.5	/	/	/	/
CC(O/N=C/c1ccccc1OC(F)F)C(=O)Nc1cccc(S(=O)(=O)N2CCOCC2)c1 (configuration not stated)	i	-0.7	10.1*	19.8*	2.4	0.2	0.5	7.0	2.8
O=C(NCc1ccc2c(c1)OCO2)c1ccc(Cl)c(S(=O)(=O)NCc2ccccc2)c1	i	-8.1	0.2	1.1	-11.1	/	/	/	/
CCN(CC)CCCN1C(=O)C2=C(C1=O)C1N(C)c3ccccc3[C@@]13C[C@@H](CO)N(C(=O)CCC(=O)OC)C3=N2 (some centres not stated)	/	1.1	-3.1	-4.4	-0.4	/	/	/	/
CNc1ccc(C=C2C=Cc3ccccc32)cc1	/	6.5	13.1*	41.2*	11.1*	5.6	1.4	46.4*	18.1*
Cc1ccc(S(=O)(=O)N(CC(=O)N=Nc2c(O)[nH]c3ccccc23)c2ccc(C)c(C)c2)cc1	/	8.0	8.9*	22.6*	8.5	8.4	2.8	26.3*	17.6*
O=C(NCC1CCCO1)C(c1cccs1)N(Cc1ccccc1)C(=O)c1ccc(-c2ccccc2)[nH]1 (configuration not stated)	i	2.3	12.4*	30.4*	2.0	12.2	4.1	17.6	13.6*
COC(=O)[C@]12C[C@H](CC(=O)NCc3cccc(C(F)(F)F)c3)C(=O)N(CCc3ccc(OC)c(OC)c3)C1=C[C@H](COCc1ccccc1)O[C@@H]2C	/	2.6	6.3	11.2	-0.8	/	/	/	/
O=C(CCN1C(=O)/C(=C/c2ccc(Cl)cc2)SC1=S)Nc1cccc(C(=O)O)c1	i	-2.6	-2.3	-0.9	3.4	/	/	/	/
CCOC(=O)c1ccc(S(=O)(=O)NCC(c2ccc(N(C)C)cc2)c2c[nH]c3ccccc23)cc1 (configuration not stated)	i	-5.4	12.1*	26.2*	-1.9	8.9	3.3	35.9*	22.8*
O=C(NCc1ccccc1)[C@@H]1CCCN1C(=O)[C@H]1CCCN1C(=O)c1ccccc1F	/	4.1	-1.5	0.5	-0.9	/	/	/	/
O/N=C/c1cc(Br)ccc1OCc1cccc(F)c1	i	-2.9	11.4*	27.6*	5.7	4.4	0.7	17.9	9.5*
